# Screening results as filed in PubChem.
# Shown is part of a subset that was picked to be rich in hits.
# IDE exosite inh: exo-site inhibitors of human IDE, primary screen, biochemical, fluorescence anisotropy, probe displacement; Insulin-degrading enzyme (Homo sapiens), P14735; purified IDE, FL-6b probe fluorescence polarization; active compounds read low; z-score at 20 µM; 17,000 tested, 6.3% active;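 active = z-score of -3 or lower, meaning strong loss of probe binding signal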;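 also: His-tagged human IDE residues 42-1019 made in E. coli with 30 nM FL-6b probe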
# A number is an active result; – = inactive.
SMILES,IDE exosite inh
CC(C)C#Cc1ccc([C@H]2[C@@H](CO)N(C(=O)C3CC3)[C@H]2C#N)cc1,–
C[C@@H]1CN([C@@H](C)CO)C(=O)c2ccccc2-c2ccccc2CO[C@H]1CN(C)C(=O)NC1CCCCC1,–
CCN(C[C@@H]1[C@@H](c2ccccc2)[C@@H](CO)N1CC1CC1)C(=O)c1ccccn1,–
N#C[C@H]1[C@@H](c2ccccc2-c2ccccc2F)[C@H](CO)N1C(=O)C1CCC1,–
CCC(=O)N1[C@H](CO)[C@@H](c2ccc(-c3cccnc3)cc2)[C@@H]1CN(CC)C(C)=O,–
Cc1ccccc1S(=O)(=O)N1CCCCN2[C@H](C1)[C@H](c1ccc(C#CCN(C)C)cc1)[C@@H]2CO,–
COCC#Cc1ccc([C@@H]2[C@H]3CN(C(=O)C4CCCCC4)CC(=O)N3[C@H]2CO)cc1,–
COCC(=O)N1CC(=O)N2[C@@H](CO)[C@@H](c3ccc(-c4ccccc4C)cc3)[C@@H]2C1,-13
O=C(Nc1cccc(F)c1)N1CC(=O)N2[C@@H](CO)[C@@H](c3ccc(-c4ccccc4F)cc3)[C@@H]2C1,–
O=C(c1ccc(F)cc1)N1CC(=O)N2[C@@H](CO)[C@@H](c3ccc(-c4ccccc4F)cc3)[C@@H]2C1,–
O=C(C[C@@H]1C=C[C@H](NC(=O)c2ccncc2)[C@@H](CO)O1)NCC1CC1,–
O=C(O)[C@H]1[C@H](CO)[C@H]2Cn3c(ccc(C4=CCCCC4)c3=O)[C@H]2N1Cc1ccc2c(c1)OCO2,–
O=C(c1cccnc1)N1CC(=O)N2[C@@H](CO)[C@H](c3ccc(-c4ccccc4F)cc3)[C@@H]2C1,–
COc1ccc(C[C@@H]2CCc3cnnn3COCCNC2=O)cc1,–
CCC(=O)NC[C@@H]1[C@@H](c2ccccc2)[C@@H](CO)N1C(=O)C1CCC1,–
CC(=O)N1CCCCN2[C@H](C1)[C@@H](c1ccc(-c3cccc(C)c3)cc1)[C@@H]2CO,-14
COCC(=O)N1CC(=O)N2[C@H](CO)[C@H](c3ccc(Br)cc3)[C@@H]2C1,–
CCCC#Cc1ccc([C@@H]2[C@@H](C#N)N(S(C)(=O)=O)[C@@H]2CO)cc1,–
CCS(=O)(=O)Nc1ccc2c(c1)C(=O)N(C)C[C@@H](OC)[C@@H](C)CN(CC1CCCCC1)[C@H](C)CO2,–
O=C(CN1CCOCC1)N1CCCCN2[C@H](CO)[C@H](c3ccc(-c4ccccc4F)cc3)[C@@H]2C1,–
COCC(=O)N1[C@@H](C#N)[C@H](c2ccccc2-c2ccccc2F)[C@@H]1CO,–
COc1ccc(NC(=O)N2CCC3(CC2)CN(C(=O)CN2CCOCC2)[C@@H](CO)c2[nH]c4cc(OC)ccc4c23)cc1,–
COc1ccccc1-c1ccc([C@@H]2[C@H]3CN(C(=O)NC4CCCC4)CCCCN3[C@H]2CO)cc1,-12
O=C(Nc1cccc(F)c1)N1C[C@@H]2N[C@H](C1)C2c1ccc(-c2ccccc2F)cc1 (some centres not stated),–
C[C@@H]1CN([C@@H](C)CO)C(=O)c2cc(C3=CCCCC3)cnc2O[C@H]1CN(C)S(=O)(=O)c1cn(C)cn1,–
SMILES,IDE exosite inh
COc1ccc(-c2ccc([C@@H]3[C@H]4CN(C(=O)C5CCC5)CC(=O)N4[C@H]3CO)cc2)cc1,–
COc1cccc(NC(=O)N2[C@H](CO)[C@H](c3ccccc3)[C@H]2CNCC(C)C)c1,–
O=C(C1CCOCC1)N1CC(=O)N2[C@@H](CO)[C@@H](c3ccc(Br)cc3)[C@@H]2C1,–
O=C(NC1CCCC1)N1CCCCN2[C@H](CO)[C@H](c3ccc(-c4ccccc4)cc3)[C@@H]2C1,–
CC(C)NC(=O)N1CC(=O)N2[C@@H](CO)[C@H](c3ccc(/C=C/c4ccccc4)cc3)[C@@H]2C1,-3.4
COCC(=O)N1[C@H](CO)[C@@H]2c3ccccc3N(C)C[C@@H]21,–
O=C(c1ccc(F)cc1)N1CC(=O)N2[C@H](CO)[C@H](c3ccc(-c4ccccc4F)cc3)[C@H]2C1,–
O=C(Nc1ccc(F)cc1)N1CCCCN2[C@H](CO)[C@@H](c3ccc(C#Cc4ccccc4)cc3)[C@@H]2C1,–
COCC(=O)N1[C@H](C#N)[C@@H](c2ccccc2-c2cccc(F)c2)[C@@H]1CO,–
O=C(CN1CCOCC1)N1CC(=O)N2[C@H](CO)[C@@H](c3ccc(/C=C/c4ccccc4)cc3)[C@@H]2C1,-4.39
O=C(c1ccncc1)N1CC(=O)N2[C@H](C1)[C@@H](c1ccc(-c3ccccc3F)cc1)[C@@H]2CO,-7.4
COCCN(C[C@@H]1[C@H](c2ccccc2)[C@@H](CO)N1C(=O)C1CCC1)C(C)=O,–
CC(=O)N(C[C@@H]1N[C@@H](CO)[C@@H]1c1ccc(-c2ccccc2)cc1)C(C)C,–
CCC(=O)N1CC(=O)N2[C@@H](CO)[C@H](c3ccc(-c4ccccc4F)cc3)[C@@H]2C1,–
CC(C)[C@@H]1C(=O)NCCC=CC[C@H](C)Oc2ccccc2C(=O)N1C (mixture of isomers),–
CN(C)CC(=O)N1[C@H](C#N)[C@H](c2ccc(-c3cccc(C(=O)N(C)C)c3)cc2)[C@H]1CO,–
Cc1noc(C)c1S(=O)(=O)Nc1ccc2c(c1)C(=O)N([C@@H](C)CO)C[C@H](C)[C@H](CN(C)Cc1ccc(C(=O)O)cc1)OCCCC[C@H](C)O2,–
COc1ccccc1-c1ccc([C@@H]2[C@H](CO)N3CCCCN(C(=O)NC4CCCC4)C[C@@H]23)cc1,-16
N#C[C@H]1[C@@H](c2ccc(-c3cccc(F)c3)cc2)[C@H](CO)N1C(=O)CN1CCOCC1,–
COc1ccc(-c2ccc([C@H]3[C@@H](CO)N4C(=O)CNC[C@H]34)cc2)cc1,-3.2
CN(C)CC(=O)N1[C@H](C#N)[C@@H](c2ccc(-c3ccc(C(=O)N(C)C)cc3)cc2)[C@@H]1CO,–
CC(C)N(C[C@H]1N[C@H](CO)[C@@H]1c1ccc(C2=CCCCC2)cc1)C(=O)CN(C)C,–
CN(C)CC(=O)N1[C@H](C#N)[C@@H](c2ccccc2-c2cccc(C(=O)N(C)C)c2)[C@H]1CO,–
COCC#Cc1ccc([C@H]2[C@H]3CN(C(=O)NC4CCCC4)CCCCN3[C@H]2CO)cc1,–
O=C(c1cnccn1)N1CC(=O)N2[C@H](CO)[C@@H](c3ccc(-c4ccccc4)cc3)[C@H]2C1,–
SMILES,IDE exosite inh
CCS(=O)(=O)N1CCCCN2[C@@H](CO)[C@H](c3ccc(-c4ccccc4F)cc3)[C@@H]2C1,–
O=C(Cc1cccnc1)N1CC(=O)N2[C@H](C1)[C@H](c1ccc(/C=C/c3ccccc3)cc1)[C@@H]2CO,-4.97
O=C(Nc1ccc2c(c1)[C@H]1C[C@@H](CC(=O)N3CCOCC3)O[C@@H](CO)[C@H]1O2)Nc1ccccc1F,–
O=C(c1ccncc1)N1CCCCN2[C@H](C1)[C@H](c1ccc(C#Cc3ccccn3)cc1)[C@@H]2CO,–
COc1ccc(C#Cc2ccc([C@H]3[C@@H](CO)N4C(=O)CN(C(=O)NC(C)C)C[C@H]34)cc2)cc1,–
CN(C)C(=O)C[C@@H]1C[C@@H]2c3cc(NC(=O)Nc4ccc(F)cc4)ccc3O[C@@H]2[C@@H](CO)O1,–
O=C(c1cccc(F)c1)N1CC(=O)N2[C@H](CO)[C@H](c3ccc(-c4ccccc4)cc3)[C@@H]2C1,–
COc1ccccc1C(=O)Nc1ccc2c(c1)C(=O)N(C)[C@H]1CC[C@H](CC(=O)Nc3cccc(C(C)C)c3)O[C@@H]1CO2,–
